Compound activity (PubChem BioAssay)
ADAM10 inh – human ADAM10 inhibitors, primary screen, biochemical, QFRET, HTS; Disintegrin and metalloproteinase domain-containing protein 10 (Homo sapiens), O14672; recombinant ADAM10, EDANS/DABCYL FRET peptide cleavage, 3 h; inhibition, % at 7 µM; hit rate 0.62% among 370,000; AID 720582, 2013;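 active = inhibition above a per-campaign cutoff equal to the mean of compounds falling between control-based bounds plus 3 SD, cut at about 20% in these data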;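 note: 0% = DMSO wells while the 100% control is not disclosed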
proKLK7 act – proKLK7 zymogen activators, primary screen, biochemical, fluorescence intensity; hit rate 0.9% among 370,000; Kallikrein-7 (Homo sapiens), P49862; activation, % at 7 µM; purified proKLK7, EDANS-DABCYL substrate fluorescence; 100% is mature enzyme control, 0% vehicle;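 active = activation above the mean of all tested compounds plus 3 SD, computed per campaign excluding outliers beyond control limits, cut at about 13% in these data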
PLCg1 inh – PLC-gamma1 enzyme inhibitors, primary screen, biochemical, fluorescence, purified enzyme; 1-phosphatidylinositol 4,5-bisphosphate phosphodiesterase gamma-1 (Homo sapiens), P19174; fluorogenic substrate; inhibition, % at 12.2 µM; hit rate 0.84% among 370,000; AID 720700, 2013; in the data active = inhibition above about 9.5%
PLC-beta3 inh – human PLC-beta3 inhibitors, primary screen, biochemical, fluorescence; hit rate 0.18% among 370,000; 1-phosphatidylinositol 4,5-bisphosphate phosphodiesterase beta-3 (Homo sapiens), Q01970; inhibition, % at 12.2 µM; AID 720704, 2013; Purified PLC-beta3, fluorogenic substrate;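 note: 0% = median of compound wells on plate and 100% = full blocker control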
Target sequence (Q01970 whole entry, looked up): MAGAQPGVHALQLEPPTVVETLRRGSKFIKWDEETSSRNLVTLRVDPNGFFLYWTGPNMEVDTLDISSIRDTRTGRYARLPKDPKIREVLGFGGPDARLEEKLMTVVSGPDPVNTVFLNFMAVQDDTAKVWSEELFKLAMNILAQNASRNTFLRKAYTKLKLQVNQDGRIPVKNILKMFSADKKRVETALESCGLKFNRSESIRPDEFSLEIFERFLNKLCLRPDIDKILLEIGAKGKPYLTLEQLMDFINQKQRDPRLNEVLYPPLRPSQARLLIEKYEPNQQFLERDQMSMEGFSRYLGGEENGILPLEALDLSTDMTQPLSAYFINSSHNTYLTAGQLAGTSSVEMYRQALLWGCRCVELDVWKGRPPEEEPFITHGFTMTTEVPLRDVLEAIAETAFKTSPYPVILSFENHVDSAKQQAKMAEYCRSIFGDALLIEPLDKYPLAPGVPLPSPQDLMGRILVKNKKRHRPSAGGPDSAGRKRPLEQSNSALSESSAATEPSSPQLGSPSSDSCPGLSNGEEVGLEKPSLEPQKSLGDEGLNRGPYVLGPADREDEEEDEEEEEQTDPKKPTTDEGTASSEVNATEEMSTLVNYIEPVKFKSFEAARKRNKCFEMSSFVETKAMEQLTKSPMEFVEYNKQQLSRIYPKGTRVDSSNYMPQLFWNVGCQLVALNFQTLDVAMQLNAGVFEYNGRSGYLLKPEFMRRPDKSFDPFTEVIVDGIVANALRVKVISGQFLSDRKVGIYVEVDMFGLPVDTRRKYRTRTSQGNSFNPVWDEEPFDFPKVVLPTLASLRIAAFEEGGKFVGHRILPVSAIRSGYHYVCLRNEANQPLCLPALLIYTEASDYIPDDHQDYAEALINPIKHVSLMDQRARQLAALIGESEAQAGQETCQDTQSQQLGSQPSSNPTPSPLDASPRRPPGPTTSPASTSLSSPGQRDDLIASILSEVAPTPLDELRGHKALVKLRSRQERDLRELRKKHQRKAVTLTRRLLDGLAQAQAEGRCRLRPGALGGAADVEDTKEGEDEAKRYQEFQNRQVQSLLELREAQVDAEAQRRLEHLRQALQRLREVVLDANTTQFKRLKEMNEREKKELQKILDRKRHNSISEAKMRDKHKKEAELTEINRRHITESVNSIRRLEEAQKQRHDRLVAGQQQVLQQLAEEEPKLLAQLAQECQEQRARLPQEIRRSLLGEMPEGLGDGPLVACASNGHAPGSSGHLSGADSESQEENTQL
ADAM17 inh – ADAM17 inhibitors, primary screen, biochemical, QFRET. recombinant ADAM17, EDANS/DABCYL FRET peptide cleavage. AID 720648, 2013. inhibition, % at 6.95 µM. hit rate 0.83% among 370,000. Disintegrin and metalloproteinase domain-containing protein 17 (Homo sapiens), P78536;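 active = inhibition above the mean of compounds lying between control limits plus 3 SD, set per campaign, cut at about 8.5% in these data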;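 note: 0% = DMSO-only wells as the low control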
PLCg1 ctr – PLC-gamma1 enzyme inhibitors, counter-screen for PLC-beta3 inhibitor project, biochemical, fluorescence | shares compounds with PLCg1 inh | purified PLC-gamma1, fluorogenic substrate | inhibition, % at 12.3 µM | hit rate 3.1% among 3,300; in the data active = inhibition above about 9.5%
PLCbeta3 conf – PLC-beta3 inhibitor confirmation, biochemical, fluorescence, purified enzyme; shares compounds with PLCg1 inh; fluorogenic substrate fluorescence; inhibition, % at 12.3 µM; hit rate 1% among 3,300
* hit, by the source's call; i = inactive; . = no result shown. This is a sample that favours compounds with a hit; in the whole collection about 2.9% have one here. Cut-off read from the data, not from the text of the source, unless noted: active = inhibition above about 11%; inactive = the rest.

SMILES	ADAM10 inh	proKLK7 act	PLCg1 inh	PLC-beta3 inh	ADAM17 inh	PLCg1 ctr	PLCbeta3 conf
CC(CC(=O)Nc1ccc(F)cc1)S(=O)(=O)c1ccc2c(c1)NC(=O)CO2 (stereo unspecified)	12	0	4	-2	1	.	.
CC1(C)CC(N2CCN(Cc3ccccc3)CC2)=CC(=[N+]2CCCCC2)C1	8	0	5	-4	0	.	.
COc1ccc(OC)c(NC(=O)NCCc2c[nH]c3ccccc23)c1	-2	0	12*	-1	-2	-6	-4
NS(=O)(=O)c1cccnc1Nc1cccc(C(F)(F)F)c1	8	0	-5	-9	1	.	.
O=C(N/N=C/c1c(F)c(F)c(F)c(F)c1F)c1cc(-c2ccccc2)nc2ccccc12	4	1	14*	2	3	-7	-2
COc1ccc(CNC(=O)C2CCN(c3nccs3)CC2)cc1	-3	0	-1	1	-3	.	.
N#Cc1ccccc1NC(=O)COc1ccc2c(c1)OCO2	-5	0	5	2	2	.	.
COc1ccc(-n2c(=S)[nH]c3cc(C(=O)N(C)Cc4ccccc4)ccc3c2=O)cc1	18	0	12*	1	7	1	2
CCCCC1CCC(c2nc(-c3ccccn3)no2)CC1 (stereo unspecified)	2	1	9.8*	3	3	-4	-4
COC(=O)[C@]12C[C@H](CC(=O)NCc3ccc(C)o3)C(=O)N(Cc3ccco3)C1=C[C@H](C(C)(C)C)O[C@@H]2C	2	0	5	0	-2	.	.
O=C(Nc1cccnc1)c1ccccc1Oc1ccccc1	7	0	5	11*	8	-10	-1
CSCCNC(=O)Nc1c(-c2c(Cl)cccc2Cl)noc1C	5	0	12*	6	2	-1	-2
C=CCOC(=O)CN1C(=O)c2ccccc2C1=O	13	1	9	12*	5	2	4
Nn1cnnc1N/N=C/c1ccc(F)cc1	3	0	16*	4	1	-8	-3
NC(N)=NC(N)=Nc1ccc(SC(F)(F)F)cc1	-11	-1	11*	2	-4	8	2
CCCC[C@H]1C2CC(OC(=O)Nc3cc(C)cc(C)c3)C(C2)[C@H]2CCCCN21 (stereo partly specified)	3	0	1	1	-1	.	.
Cc1c(NC(=O)C(C)OC(=O)COc2cccc3c2OC(C)(C)C3)c(=O)n(-c2ccccc2)n1C (stereo unspecified)	9	0	4	11*	3	-5	-6
CCC1Oc2ccccc2N(CC(=O)N2CCCC2)C1=O (stereo unspecified)	8	0	9.7*	8	1	-2	0
CN(C)c1cc(-c2cccc([N+](=O)[O-])c2)oc(=O)c1Cl	-6	0	-1	-6	-2	.	.
C[C@@H]1CCC[C@@]2(O[C@@H](CCO)C[C@H](O)[C@H]2O)O1	5	-1	12*	9	-4	-6	-2
COc1ccc(-c2n[nH]c(=S)n2-c2cc(OC)ccc2OC)cc1	0	0	1	-8	-1	.	.
COc1ccc(C)cc1NC(=O)C1CC(=O)N(Cc2ccco2)C1 (stereo unspecified)	-6	1	-2	5	2	.	.
CC(=O)Nc1ccc(NC(=O)COC(=O)c2cc([N+](=O)[O-])ccc2N2CCOCC2)cc1	-4	0	-1	-7	-3	.	.
O=C(CN1C(=O)NC2(CCCC2)C1=O)N1CCN(S(=O)(=O)c2cc(Cl)ccc2Cl)CC1	3	0	10*	-15	-6	-4	-5
COc1ccc(C(CCN(Cc2ccc(OC)c(OC)c2)C(C)=O)C(C)C)cc1 (stereo unspecified)	-3	0	11*	-6	-4	1	1
SMILES	ADAM10 inh	proKLK7 act	PLCg1 inh	PLC-beta3 inh	ADAM17 inh	PLCg1 ctr	PLCbeta3 conf
COC(=O)C1=C(N)Oc2cc(C)n(Cc3cccnc3)c(=O)c2C1c1cc(OC)ccc1OC (stereo unspecified)	0	0	-3	0	-4	.	.
Nn1cnnc1N/N=C/c1ccc(Cl)c([N+](=O)[O-])c1	10	0	12*	5	3	-4	-1
C=CCn1c(SCC(=O)NCc2ccco2)nc2ccccc2c1=O	-2	1	-2	0	-2	.	.
COc1cc(C(=O)N(CCCO)Cc2cc3ccc(C)c(C)c3[nH]c2=O)cc(OC)c1OC	-27	0	-5	-6	-12	.	.
COc1ccc(NC(=O)CSc2nnc(-c3ccccc3)n2Cc2ccco2)c(OC)c1	12	-1	5	11*	9	1	1
CC(=O)NCCn1c(SCc2cc(F)ccc2F)nc2ccccc2c1=O	-6	1	1	2	-1	.	.
CCOC1=C2[C@H]([C@H]3C(=O)N(c4ccccc4)C(=O)[C@H]3C1)[C@@H](C(C)C)N(S(=O)(=O)c1ccc(C)cc1)[C@H]2c1ccccc1	-1	0	1	3	0	.	.
COc1ccc(NC(=O)c2cc3ccccc3cc2OC)cc1	0	-5	-67	-86	-1	.	.
CC(=O)c1cccc(-c2ccc3c(c2)C(C)(Cc2ccccc2C#N)C(=O)N3)c1 (stereo unspecified)	-1	-1	1	-1	-2	.	.
CC(C)C(c1nnnn1Cc1ccccc1)N1CCN(Cc2ccco2)CC1 (stereo unspecified)	-9	0	-2	1	-4	.	.
COc1ccc(N=Nc2c(C)n[nH]c2C)cc1	11	-1	8	2	3	.	.
Cc1cc(NC(=O)CSc2cn(CC(=O)N(C(C)C)C(C)C)c3ccccc23)no1	5	0	12*	-4	0	-5	-1
Cc1cccn2c(=O)c3cc(C#N)c(=NC(=O)c4ccco4)n(Cc4ccco4)c3nc12	i	9	-280	-374	-364	.	.
COc1ccc(CNC(=O)COC(=O)c2cc(C)nc3ccccc23)cc1	-30	0	-6	-6	-5	.	.
CN(C(=O)CSc1nnc(NC2CCCCC2)s1)C1CCS(=O)(=O)C1 (stereo unspecified)	2	1	0	3	-2	.	.
O=C(Cc1ccccc1)Nc1cccc(NC(=O)c2cccs2)c1	12	0	11*	4	8	-4	-1
COc1ccccc1-c1c(-c2ccc(OCC(=O)NN)cc2O)n[nH]c1C(F)(F)F	10	-1	-1	0	3	.	.
O=C(CN1CCc2ccccc2C1)Nc1ccc(F)cc1F	4	1	10*	-2	3	-6	-3
Cc1cc2oc(C(=O)Nc3nonc3C)c(C)c2cc1Cl	0	1	13*	-1	0	-12	-8
